The source of these data is publication PMC7862700, “An all-to-all approach to the identification of sequence-specific readers for epigenetic DNA modifications on cytosine”.

Assay in all cases: DAPPL (digital affinity profiling via proximity ligation, sequencing); 10 mM Tris-HCl pH 7.5, 50 mM NaCl, 1 mM DTT, 4% glycerol, room temperature, 30 min; GST-TFs on glutathione beads, 16-mer random dsDNA library, 0.1% formaldehyde crosslink after washing; high values mean tight binding
What all share (conditions): protein: recombinant; tags: N-terminal GST; dsDNA, one strand shown

One test deals with T1, FLI1 (Homo sapiens, UniProt Q01543 1-452).
T1 sequence: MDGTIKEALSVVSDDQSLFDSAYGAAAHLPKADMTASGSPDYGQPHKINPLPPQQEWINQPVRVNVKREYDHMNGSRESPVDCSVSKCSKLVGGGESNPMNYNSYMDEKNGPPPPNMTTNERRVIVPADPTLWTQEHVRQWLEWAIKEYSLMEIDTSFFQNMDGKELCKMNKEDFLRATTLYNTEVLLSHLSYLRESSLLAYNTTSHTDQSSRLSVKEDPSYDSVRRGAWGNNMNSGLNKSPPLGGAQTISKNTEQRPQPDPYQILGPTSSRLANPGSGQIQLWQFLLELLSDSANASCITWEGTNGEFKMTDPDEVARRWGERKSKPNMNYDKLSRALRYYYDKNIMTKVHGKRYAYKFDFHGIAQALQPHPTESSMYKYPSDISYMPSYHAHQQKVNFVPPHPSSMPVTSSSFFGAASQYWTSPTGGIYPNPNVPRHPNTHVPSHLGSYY
The method in brief:
(§1)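 Sequencing on an Illumina NextSeq500 followed washing, crosslinking with 0.1% formaldehyde, proximity ligation (BsaI/T4 ligase, 1 h, 37 °C) and PCR amplification of pools that had been incubated for 30 min at room temperature with 200 nmole of a random double-stranded 16-mer DNA library in Tris/NaCl/DTT/glycerol buffer. Each pool held DNA-barcoded human transcription factors, expressed in yeast as GST fusions and captured on glutathione beads, plus a tag-only sample. Binding signal is a hexamer's read frequency for a factor divided by its frequency in the tag-only sample.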

For a further test, the target named is T2, ELK1 (Homo sapiens, UniProt P19419 1-428).
T2 sequence: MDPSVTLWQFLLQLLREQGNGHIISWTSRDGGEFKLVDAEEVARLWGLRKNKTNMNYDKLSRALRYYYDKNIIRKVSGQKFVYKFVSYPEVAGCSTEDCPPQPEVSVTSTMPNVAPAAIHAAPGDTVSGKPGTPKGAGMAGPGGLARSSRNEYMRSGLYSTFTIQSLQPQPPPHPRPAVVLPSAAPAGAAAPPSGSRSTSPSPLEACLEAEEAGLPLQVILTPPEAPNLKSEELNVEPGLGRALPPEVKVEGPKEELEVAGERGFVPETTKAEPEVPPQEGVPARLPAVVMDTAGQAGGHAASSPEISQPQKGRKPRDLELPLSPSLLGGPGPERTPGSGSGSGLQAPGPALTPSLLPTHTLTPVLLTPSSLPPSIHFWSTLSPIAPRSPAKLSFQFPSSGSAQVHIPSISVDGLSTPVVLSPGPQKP
The method, boiled down:
as §1

The next test addresses T3, GABPA (Homo sapiens, UniProt Q06546 1-454).
T3 sequence: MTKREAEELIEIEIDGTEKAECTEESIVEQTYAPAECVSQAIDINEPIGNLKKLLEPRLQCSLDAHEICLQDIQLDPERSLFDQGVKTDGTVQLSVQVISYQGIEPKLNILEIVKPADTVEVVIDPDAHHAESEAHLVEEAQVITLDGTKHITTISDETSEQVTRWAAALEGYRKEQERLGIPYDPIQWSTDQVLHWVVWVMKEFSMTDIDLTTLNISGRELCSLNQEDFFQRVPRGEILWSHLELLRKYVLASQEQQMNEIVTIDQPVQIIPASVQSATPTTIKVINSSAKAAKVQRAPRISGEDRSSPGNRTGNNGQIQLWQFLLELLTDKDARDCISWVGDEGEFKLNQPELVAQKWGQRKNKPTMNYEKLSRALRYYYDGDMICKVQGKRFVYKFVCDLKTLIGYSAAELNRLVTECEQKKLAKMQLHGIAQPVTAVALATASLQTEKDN
The method, boiled down: as §1

In a further test the target is T4, ERG (Homo sapiens, UniProt P11308 1-479).
T4 sequence: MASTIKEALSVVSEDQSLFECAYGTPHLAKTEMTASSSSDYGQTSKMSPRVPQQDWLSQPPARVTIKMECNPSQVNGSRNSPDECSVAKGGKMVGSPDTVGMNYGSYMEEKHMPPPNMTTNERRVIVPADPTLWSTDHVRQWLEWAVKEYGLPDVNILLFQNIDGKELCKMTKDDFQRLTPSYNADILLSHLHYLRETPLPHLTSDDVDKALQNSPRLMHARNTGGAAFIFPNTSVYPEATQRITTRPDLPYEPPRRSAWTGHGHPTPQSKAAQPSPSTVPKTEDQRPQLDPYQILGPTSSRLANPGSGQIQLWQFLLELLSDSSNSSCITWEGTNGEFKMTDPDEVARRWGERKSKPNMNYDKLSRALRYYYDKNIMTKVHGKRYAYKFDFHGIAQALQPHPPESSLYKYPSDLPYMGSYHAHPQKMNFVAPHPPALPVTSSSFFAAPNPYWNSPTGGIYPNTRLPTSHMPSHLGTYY
The method in brief:
as §1

The next test concerns the target ELF1 (Homo sapiens, UniProt P32519 1-619). The method, boiled down:
as §1

Another test deals with T5, EHF (Homo sapiens, UniProt Q9NZC4 1-300).
T5 sequence: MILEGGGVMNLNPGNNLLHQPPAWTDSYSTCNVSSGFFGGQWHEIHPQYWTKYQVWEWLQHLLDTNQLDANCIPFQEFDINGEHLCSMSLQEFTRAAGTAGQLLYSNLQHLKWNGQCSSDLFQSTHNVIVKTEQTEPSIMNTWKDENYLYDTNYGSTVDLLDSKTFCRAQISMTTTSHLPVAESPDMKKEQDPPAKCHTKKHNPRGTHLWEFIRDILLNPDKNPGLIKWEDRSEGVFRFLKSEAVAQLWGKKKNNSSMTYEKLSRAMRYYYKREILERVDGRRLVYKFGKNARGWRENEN
The method, boiled down:
as §1

Another test has as its target SPI1 (Homo sapiens, UniProt P17947 1-270). The method in brief:
as §1

The target of another test is SPIB (Homo sapiens, UniProt Q01892 1-262). The method in brief:
as §1

The target of a further test is T6, ELK3 (Homo sapiens, UniProt P41970 1-407).
T6 sequence: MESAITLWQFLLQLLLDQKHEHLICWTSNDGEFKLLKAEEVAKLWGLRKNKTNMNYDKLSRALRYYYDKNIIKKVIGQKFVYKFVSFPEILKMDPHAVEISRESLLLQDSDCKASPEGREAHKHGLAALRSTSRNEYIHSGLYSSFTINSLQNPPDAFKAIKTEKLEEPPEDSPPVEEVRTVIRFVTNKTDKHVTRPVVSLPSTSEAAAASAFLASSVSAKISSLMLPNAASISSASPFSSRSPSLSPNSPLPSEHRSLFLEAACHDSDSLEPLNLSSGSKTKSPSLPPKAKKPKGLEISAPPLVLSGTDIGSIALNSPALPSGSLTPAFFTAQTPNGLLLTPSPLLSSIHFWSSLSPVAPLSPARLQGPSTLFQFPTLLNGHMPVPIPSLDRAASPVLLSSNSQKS
The method in brief:
as §1

The target of the next test is T7, FEV (Homo sapiens, UniProt Q99581 1-238).
T7 sequence: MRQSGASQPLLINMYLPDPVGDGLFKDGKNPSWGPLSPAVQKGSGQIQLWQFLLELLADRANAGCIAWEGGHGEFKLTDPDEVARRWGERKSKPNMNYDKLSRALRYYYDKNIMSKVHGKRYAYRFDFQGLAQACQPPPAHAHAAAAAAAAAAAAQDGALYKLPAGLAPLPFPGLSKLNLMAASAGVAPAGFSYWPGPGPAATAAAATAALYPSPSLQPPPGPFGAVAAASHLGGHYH
The method in brief:
as §1

The target of another test is ETV5 (Homo sapiens, UniProt P41161 1-510). The method, boiled down:
as §1

A further test deals with T8, SPIC (Homo sapiens, UniProt Q8N5J4 1-248).
T8 sequence: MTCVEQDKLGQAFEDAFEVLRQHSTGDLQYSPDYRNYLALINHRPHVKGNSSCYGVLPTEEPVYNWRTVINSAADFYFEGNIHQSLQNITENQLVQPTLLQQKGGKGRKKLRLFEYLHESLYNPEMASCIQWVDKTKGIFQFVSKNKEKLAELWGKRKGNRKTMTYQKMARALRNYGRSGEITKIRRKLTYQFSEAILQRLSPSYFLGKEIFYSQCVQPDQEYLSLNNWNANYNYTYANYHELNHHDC
The method in brief:
as §1

The target in a further test is ELF4 (Homo sapiens, UniProt Q99607 1-663). The method in brief:
as §1

The target of the next test is T9, ELK4 (Homo sapiens, UniProt P28324-2 1-405).
T9 sequence: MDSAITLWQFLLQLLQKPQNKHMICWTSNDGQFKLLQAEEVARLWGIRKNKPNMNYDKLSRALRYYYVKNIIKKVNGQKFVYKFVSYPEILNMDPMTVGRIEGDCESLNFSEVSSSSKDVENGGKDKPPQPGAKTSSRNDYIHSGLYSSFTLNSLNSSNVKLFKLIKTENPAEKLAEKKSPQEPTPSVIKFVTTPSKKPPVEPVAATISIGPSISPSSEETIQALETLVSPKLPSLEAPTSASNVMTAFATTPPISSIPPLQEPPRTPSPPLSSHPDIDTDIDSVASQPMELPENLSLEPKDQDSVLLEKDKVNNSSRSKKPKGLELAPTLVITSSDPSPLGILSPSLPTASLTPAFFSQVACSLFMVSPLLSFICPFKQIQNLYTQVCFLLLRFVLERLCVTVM
The method in brief:
as §1

Another test concerns the target T10, ETV2 (Homo sapiens, UniProt O00321 1-342).
T10 sequence: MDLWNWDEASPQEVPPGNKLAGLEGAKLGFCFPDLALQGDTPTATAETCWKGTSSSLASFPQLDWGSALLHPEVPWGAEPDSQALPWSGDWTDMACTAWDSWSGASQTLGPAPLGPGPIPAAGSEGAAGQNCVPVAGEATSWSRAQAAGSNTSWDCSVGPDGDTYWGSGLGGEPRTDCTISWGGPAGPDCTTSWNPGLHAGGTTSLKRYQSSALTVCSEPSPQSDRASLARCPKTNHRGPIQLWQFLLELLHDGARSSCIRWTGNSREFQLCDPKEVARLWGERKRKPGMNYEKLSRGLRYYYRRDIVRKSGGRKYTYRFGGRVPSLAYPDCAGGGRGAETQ
The method in brief:
as §1

Another test concerns the target T11, ELF3 (Homo sapiens, UniProt P78545 1-371).
T11 sequence: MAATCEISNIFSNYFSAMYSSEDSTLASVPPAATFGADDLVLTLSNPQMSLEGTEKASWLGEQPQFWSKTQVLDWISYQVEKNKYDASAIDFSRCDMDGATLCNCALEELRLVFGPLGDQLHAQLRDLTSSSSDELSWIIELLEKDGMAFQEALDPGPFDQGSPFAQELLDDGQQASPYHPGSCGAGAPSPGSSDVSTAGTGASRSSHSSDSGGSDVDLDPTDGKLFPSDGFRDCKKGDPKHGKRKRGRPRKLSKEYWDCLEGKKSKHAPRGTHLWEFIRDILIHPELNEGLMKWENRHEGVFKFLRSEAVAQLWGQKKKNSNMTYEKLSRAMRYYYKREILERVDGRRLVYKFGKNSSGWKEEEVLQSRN
The method, boiled down: as §1

The next test addresses ETV1 (Homo sapiens, UniProt P50549 1-477). The method, boiled down:
as §1

Chain of ETV5 (P41161 whole entry): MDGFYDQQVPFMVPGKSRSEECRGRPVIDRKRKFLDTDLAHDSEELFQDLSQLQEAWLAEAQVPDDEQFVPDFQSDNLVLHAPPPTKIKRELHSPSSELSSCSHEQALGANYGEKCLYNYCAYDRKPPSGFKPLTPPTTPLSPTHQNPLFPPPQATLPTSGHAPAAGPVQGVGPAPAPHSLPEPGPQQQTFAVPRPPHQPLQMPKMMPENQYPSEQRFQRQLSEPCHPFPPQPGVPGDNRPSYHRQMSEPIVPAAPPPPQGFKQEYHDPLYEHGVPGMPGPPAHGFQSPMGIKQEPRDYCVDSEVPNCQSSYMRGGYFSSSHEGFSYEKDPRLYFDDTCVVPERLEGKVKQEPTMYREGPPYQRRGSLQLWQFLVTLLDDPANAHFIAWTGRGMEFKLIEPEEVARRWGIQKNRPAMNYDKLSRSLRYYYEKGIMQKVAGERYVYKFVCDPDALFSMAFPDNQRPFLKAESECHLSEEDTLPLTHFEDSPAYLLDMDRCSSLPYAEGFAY
Chain of ELF1 (P32519 whole entry): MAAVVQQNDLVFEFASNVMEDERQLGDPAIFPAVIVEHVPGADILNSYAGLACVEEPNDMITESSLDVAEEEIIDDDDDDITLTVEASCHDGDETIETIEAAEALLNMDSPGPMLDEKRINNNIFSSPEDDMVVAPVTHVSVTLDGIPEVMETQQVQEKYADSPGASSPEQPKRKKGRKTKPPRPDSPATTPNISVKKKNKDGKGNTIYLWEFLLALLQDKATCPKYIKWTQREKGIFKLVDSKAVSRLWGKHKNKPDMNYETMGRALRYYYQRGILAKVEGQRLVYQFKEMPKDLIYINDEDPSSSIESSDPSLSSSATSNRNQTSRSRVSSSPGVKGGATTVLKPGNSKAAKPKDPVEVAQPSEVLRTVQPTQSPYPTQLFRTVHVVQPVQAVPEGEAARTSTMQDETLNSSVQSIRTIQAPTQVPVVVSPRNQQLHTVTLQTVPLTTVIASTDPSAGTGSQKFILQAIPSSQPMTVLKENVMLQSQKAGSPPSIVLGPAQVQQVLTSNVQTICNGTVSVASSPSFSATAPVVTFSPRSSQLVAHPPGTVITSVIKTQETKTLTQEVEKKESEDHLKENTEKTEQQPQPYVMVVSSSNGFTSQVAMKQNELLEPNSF
Chain of ELF4 (Q99607 whole entry): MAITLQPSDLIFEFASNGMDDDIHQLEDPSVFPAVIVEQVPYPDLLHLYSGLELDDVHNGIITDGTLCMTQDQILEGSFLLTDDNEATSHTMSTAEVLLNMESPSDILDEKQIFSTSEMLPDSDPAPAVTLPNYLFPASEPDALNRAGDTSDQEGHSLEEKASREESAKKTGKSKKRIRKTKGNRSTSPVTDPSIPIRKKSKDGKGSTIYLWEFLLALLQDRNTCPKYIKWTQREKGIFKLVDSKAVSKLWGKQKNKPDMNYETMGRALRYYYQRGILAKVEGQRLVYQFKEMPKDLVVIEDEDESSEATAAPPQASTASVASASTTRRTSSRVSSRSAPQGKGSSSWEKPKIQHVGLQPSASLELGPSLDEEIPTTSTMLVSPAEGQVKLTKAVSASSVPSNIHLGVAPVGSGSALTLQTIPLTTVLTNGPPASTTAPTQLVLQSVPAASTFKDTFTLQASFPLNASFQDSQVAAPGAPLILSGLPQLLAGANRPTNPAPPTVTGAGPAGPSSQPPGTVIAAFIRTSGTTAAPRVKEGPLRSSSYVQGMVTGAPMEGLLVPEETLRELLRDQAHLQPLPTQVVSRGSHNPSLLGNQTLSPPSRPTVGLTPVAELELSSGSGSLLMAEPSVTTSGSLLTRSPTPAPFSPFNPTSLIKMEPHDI
Chain of ETV1 (P50549 whole entry): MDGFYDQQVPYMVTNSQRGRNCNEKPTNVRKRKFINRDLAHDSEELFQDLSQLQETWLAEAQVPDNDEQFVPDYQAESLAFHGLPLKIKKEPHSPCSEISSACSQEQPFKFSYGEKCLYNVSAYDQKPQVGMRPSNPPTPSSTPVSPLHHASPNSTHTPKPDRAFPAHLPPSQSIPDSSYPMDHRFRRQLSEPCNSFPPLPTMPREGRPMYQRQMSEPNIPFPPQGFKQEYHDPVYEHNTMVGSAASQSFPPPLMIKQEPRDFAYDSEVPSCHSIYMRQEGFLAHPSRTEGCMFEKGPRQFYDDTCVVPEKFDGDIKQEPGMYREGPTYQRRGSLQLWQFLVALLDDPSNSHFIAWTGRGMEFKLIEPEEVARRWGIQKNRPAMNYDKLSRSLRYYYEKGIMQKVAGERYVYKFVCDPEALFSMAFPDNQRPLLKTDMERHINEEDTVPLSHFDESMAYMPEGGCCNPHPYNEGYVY
Chain of SPIB (Q01892 whole entry): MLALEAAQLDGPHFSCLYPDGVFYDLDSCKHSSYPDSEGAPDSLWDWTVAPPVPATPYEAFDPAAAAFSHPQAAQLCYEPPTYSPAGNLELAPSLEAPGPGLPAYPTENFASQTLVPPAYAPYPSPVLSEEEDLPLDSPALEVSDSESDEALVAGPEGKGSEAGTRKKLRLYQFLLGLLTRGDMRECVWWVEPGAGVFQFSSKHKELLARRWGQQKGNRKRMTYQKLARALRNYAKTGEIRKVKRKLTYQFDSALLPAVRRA

In the case of ACGACA, the binding signal was 1.16 fold enrichment (6-mer frequency, TF over GST control) in the test with FLI1; 1.05 fold enrichment (6-mer frequency, TF over GST control) in the test with ELK1; 1.18 fold enrichment (6-mer frequency, TF over GST control) in the test with GABPA; 1.17 fold enrichment (6-mer frequency, TF over GST control) with ERG; 1.07 fold enrichment (6-mer frequency, TF over GST control) with ELF1; 1.27 fold enrichment (6-mer frequency, TF over GST control) with EHF. The binding signal in the test with SPI1 is 1.09 fold enrichment (6-mer frequency, TF over GST control); in the test with SPIB, 1.16 fold enrichment (6-mer frequency, TF over GST control); with ELK3 it was 1.11 fold enrichment (6-mer frequency, TF over GST control); with FEV, 1.14 fold enrichment (6-mer frequency, TF over GST control); in the test with ETV5, 1.11 fold enrichment (6-mer frequency, TF over GST control); in the test with SPIC it was 1.18 fold enrichment (6-mer frequency, TF over GST control). Also, the binding signal was 1.22 fold enrichment (6-mer frequency, TF over GST control) with ELF4; 1.16 fold enrichment (6-mer frequency, TF over GST control) in the test with ELK4; 1.1 fold enrichment (6-mer frequency, TF over GST control) with ETV2; 1.22 fold enrichment (6-mer frequency, TF over GST control) with ELF3; 1.18 fold enrichment (6-mer frequency, TF over GST control) with ETV1.
